The list is not random: actives were taken first. Their share in the collection is about 3.4%.
IMPase cell inh = cell-permeable inhibitors of inositol monophosphatase (IMPase) | CHO-M1 cells, IP1 accumulation, HTRF TR-FRET ratio | inhibition (IP1 accumulation), % at 46.1 µM | 120,000 tested, under 10 active | AID 901; active = well fitted curve in the direction sought with a large enough effect in the signal ratio, not every such curve was filed as active; inconclusive = small, poorly fitted or top-dose-only effect, or a change in a side signal; inactive = no such curve, though single readings can be large or run the other way; the % refers to the signal ratio;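 also: cells stimulated with carbachol in lithium chloride buffer; higher means more IMPase inhibition seen as more IP1 and lower FRET ratio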
Target sequence (P97697 whole entry, looked up): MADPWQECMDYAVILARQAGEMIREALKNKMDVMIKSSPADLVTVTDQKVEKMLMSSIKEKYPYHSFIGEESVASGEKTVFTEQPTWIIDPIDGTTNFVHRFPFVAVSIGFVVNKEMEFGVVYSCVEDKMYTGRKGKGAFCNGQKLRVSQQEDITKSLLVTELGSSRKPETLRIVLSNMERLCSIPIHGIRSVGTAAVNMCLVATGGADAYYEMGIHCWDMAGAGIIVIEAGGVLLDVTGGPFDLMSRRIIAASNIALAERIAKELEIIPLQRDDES
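Carbachol-driven Gq signalling in CHO-M1 cells (2000/well) generates IP1. Compounds that block IMPase raise IP1 and so reduce the FRET signal from Eu-anti-IP1 and d2-IP1 after a 10 min room-temperature lysis.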
HttQ103 aggreg = mutant huntingtin aggregation inhibition. Potency, µM (doses to about 46.1 µM), usual class: inhibitors. AID 1688. PC12 HttQ103-GFP aggregates, Acumen cytometry, 40 h. 220,000 tested, 1.1% active; also: nearly all actives have a fitted effect of over 60% in size
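PC12 cells with ecdysone-inducible HTT exon1 Q103-GFP, induced by 100 nM tebufenozide, given compounds in a concentration series. GFP aggregates (1–25 um, 6 SD above background) counted in lysates by laser-scanning cytometry, 488 nm excitation.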
PNC inhibitor = perinucleolar compartment assembly inhibition. PC3M PTB-GFP, PNC prevalence imaging, 16 h; stronger effect = lower value. activity change (PNC), negative = inhibition, % at 10 µM. 140,000 tested, 3.1% active. AID 2417;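 active = readout at or below -70, meaning at least 70% loss of cells showing the perinucleolar compartment, a nuclear body marking cancer cells; inconclusive = readout between -30 and a set limit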
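PC3M cells stably expressing PTB-GFP, 750–1000 cells/well, treated 16 h at 37 °C with compound (23 nl of library stock), in duplicate. After paraformaldehyde fixation and Hoechst stain, imaged at 20x; PNC prevalence scored by image analysis.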
HTT cytoprotect = cytoprotection in Huntington HTT-Q103 PC12 cell model; PC12 HTT-Q103 induced, cytoprotection, ATP luminescence, 40 h; Potency, µM (doses to about 56.4 µM), usual class: activators; 230,000 tested, 0.14% active; AID 1471; also: nearly all actives have a fitted effect of over 45% in size
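ATP quantification (ATPlite) reports survival of PC12 cells in which tebufenozide, 100 nM final, switches on Htt exon 1 with 103 glutamines linked to GFP; compounds are titrated.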
NPSR antagonist = neuropeptide S receptor (human) antagonism, cAMP | Q6W5P4 | CHO-NPSR cells, cAMP TR-FRET, antagonist mode | Potency, µM (doses to about 38.3 µM), hits mostly inhibitors | 220,000 tested, 1% active; also: nearly all actives have a fitted effect of over 50% in size
Target sequence (Q6W5P4 whole entry, looked up): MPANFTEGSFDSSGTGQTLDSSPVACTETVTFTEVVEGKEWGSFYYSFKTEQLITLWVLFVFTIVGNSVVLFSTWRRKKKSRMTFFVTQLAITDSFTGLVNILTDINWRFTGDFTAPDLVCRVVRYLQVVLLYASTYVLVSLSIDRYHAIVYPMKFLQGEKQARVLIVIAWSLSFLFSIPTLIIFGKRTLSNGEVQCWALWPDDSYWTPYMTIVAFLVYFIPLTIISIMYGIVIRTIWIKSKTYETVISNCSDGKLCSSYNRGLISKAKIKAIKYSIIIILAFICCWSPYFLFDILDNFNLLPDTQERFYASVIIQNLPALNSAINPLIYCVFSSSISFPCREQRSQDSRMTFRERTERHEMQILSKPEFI
IMPase Li cell = IMPase inhibition in cells with lithium potentiation; Potency, µM (top dose mostly 59.4 µM), actives largely listed as inhibitors; CHO-M1 cells, IP1 TR-FRET (IP-One), carbachol + lithium; 210,000 tested, 0.35% active;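 also: IP1 builds up when IMPase is blocked and the TR-FRET signal falls; nearly all actives have a fitted effect of over 50% in size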
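Readout is a homogeneous TR-FRET IP1 immunoassay (Ex 320, Em 665 and 620), where raised cytosolic IP1 lowers signal. Cells were CHO-M1 treated 30 min at 37C with test compounds plus a little lithium; AC50 values came from Hill-equation fitting.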
Hits are given with their value; n = inactive; u = inconclusive; x = no result given; [ ] = remark or other dose. Unless noted, calls follow the shape of the dose curve; as a rule, active = well fitted curve in the direction sought with a large enough effect; inconclusive = small, poorly fitted or top-dose-only effect, or another doubt; inactive = no such curve, though single readings can be large; an effect the other way counts as inactive or inconclusive.

SMILES	IMPase cell inh	HttQ103 aggreg	PNC inhibitor	HTT cytoprotect	NPSR antagonist	IMPase Li cell
O=C1N/C(=N\N=C\c2ccccn2)SC1Cc1cccc(SC(F)F)c1 (stereo not drawn)	n	5.6µM	n	n[10 µM]	u	n
COc1ccccc1NS(=O)(=O)c1cccc(NC(=O)NCCCl)c1	x	n[9.22 µM]	x	n[10 µM]	n	x
CCN(CC)CCCNC(=O)C1c2ccccc2C(=O)N(CCOC)C1c1ccc(F)cc1 (stereo not drawn)	x	n	x	n	n	n
Cc1onc(-c2ccccc2Cl)c1C(=O)NC(=S)NCC(=O)c1ccccc1	x	n[9.22 µM]	x	n[10 µM]	u	10µM
Cc1cc(Br)ccc1NC(=O)c1cn(C2CCCC2)c(=O)c2c1c1ccccc1n2C	n	x	x	x	x	x
Cc1nc2cc(NS(=O)(=O)c3c(C)c(C)cc(C)c3C)ccc2s1	n	n	n	n[10 µM]	u	n
COc1cc(CNCCNC(=O)c2nonc2N)ccc1OCc1ccc(Cl)cc1	x	n[9.22 µM]	x	n[10 µM]	n	n
COC(=O)Sc1nnc(-c2ccc(Br)cc2)o1	u	n	n	n	n	10µM
C/C(=N/NC(=O)c1cccc(C)c1)c1c(O)cc(C)oc1=O	n	n	-100	n[10 µM]	n	n
O=C(Nc1ccc(N=Nc2ccccc2)cc1)c1cccc(Cl)c1	n	u	-111	n[10 µM]	n	n
COc1ccc2c(C(=O)CN(C)C3CCCCC3)c[nH]c2c1	n	n	-100	n[10 µM]	n	n
CCCCOc1ccc(C(=O)NC)cc1	n	n	n	n[10 µM]	n	n
C[C@@H]1Cc2c(O)c(O)cc(O)c2C(=O)O1	x	n[9.22 µM]	x	n[10 µM]	n	x
COC(=O)c1sc2cc(=O)n(-c3cccc(C(F)(F)F)c3)nc2c1O	x	n	x	n[10 µM]	10µM	n
Cc1ccc2nc(-c3ccc(NS(=O)(=O)c4ccc(F)c(F)c4)cc3)sc2c1	x	2.8µM	n	n[10 µM]	n	n
COC(=O)[C@@]1(Cc2ccc(F)cc2)[C@H]2c3cc(C(=O)N(C)C)n(Cc4cc(F)c(F)c(F)c4)c3C[C@H]2CN1C(=O)c1ccccc1	x	x	x	n	x	n
C#CCn1c(S(=O)(=O)Cc2ccccc2Cl)nc(-c2ccccc2)c1-c1ccccc1	n[1.84 µM]	n	n	n[10 µM]	10µM	n
CS(=O)(=O)Nc1nnc(Cc2ccccc2)s1	u	n	-100	n[10 µM]	n	n
COc1cc2nc(N3CCN(C(=O)OCc4ccccc4)[C@H](C(=O)NC(C)(C)C)C3)nc(N)c2cc1OC	n	x	x	n[1.9 µM]	x	x
C/C(=N\OCC(=O)Nc1ccc2c(c1)OCCO2)c1ccc2c(c1)OCCO2	n	28µM	u	n[10 µM]	n	x
CO[C@H]1C=CO[C@@]2(C)Oc3c(C)c(O)c4c(O)c(c(C=NN5CCN(C)CC5)c(O)c4c3C2=O)NC(=O)C(C)=CC=C[C@H](C)[C@H](O)[C@@H](C)[C@@H](O)[C@@H](C)[C@H](OC(C)=O)[C@@H]1C	x	n	-115	x	n	n
CCCOc1ccc(OCC(=O)c2[nH]c(C)c(C(C)=O)c2C)cc1	n	8.91µM	u	n	n	n
CCCCCCCCCCCCCCCCOC[C@@H](COCC(F)(F)F)OP(=O)(O)OCO	x	x	x	n[1.9 µM]	x	x
COc1ccc(-c2nn(-c3ccccc3)cc2C(=O)n2nnc3ccccc32)cc1	n	n	n	n	10µM	u
C#CCNC(=O)C1CCN(c2ccc(S(=O)(=O)N3CCOCC3)cc2Cl)CC1	x	n[9.22 µM]	x	n[10 µM]	n	n
SMILES	IMPase cell inh	HttQ103 aggreg	PNC inhibitor	HTT cytoprotect	NPSR antagonist	IMPase Li cell
CCN(c1ccccc1)S(=O)(=O)c1ccc(Cl)c(NC(=O)CSc2ncn[nH]2)c1	n	n	n	n[10 µM]	n	n
O=c1c(O)c(-c2cccs2)oc2ccc(Cl)cc12	n	14µM	u	n	n	n
COc1ccccc1NS(=O)(=O)c1cccc(NC(=O)Nc2cccc(Cl)c2)c1	x	n	-86	n[10 µM]	u	n
N#Cc1c2ccc(O)cc2n2ccccc12	x	10µM	x	n	n	n
CC(/C=C/c1cccc(Oc2ccc(F)cc2)c1)N(O)C(N)=O (stereo not drawn)	x	x	x	n	u	n
COc1cc(/C=N/NC(=O)CCN2CCN(Cc3ccccc3)CC2)cc(OC)c1OC	x	n	n	n[10 µM]	n	n
CCCCC/C=C\C[C@@H](O)/C=C/C=C/C=C\[C@@H](O)CCCC(=O)O	x	x	x	u	x	n
COc1ccc(-c2cc(C(F)(F)F)nc(SCCC(=O)Nc3ccc(NC(C)=O)cc3)n2)cc1	n	x	x	x	x	x
CCC(Oc1ccccc1)C(=O)Nc1ncc([N+](=O)[O-])s1 (stereo not drawn)	x	n[9.22 µM]	x	n[10 µM]	n	n
Cn1c(-c2c(N)n(CCCc3ccccc3)c3nc4ccccc4nc23)nc2ccccc21	u	n	n	n	n	10µM
Cc1ccc(C(=O)NC(=S)Nc2cccc(-c3nc4ccccc4s3)c2)cc1	n	n	-112	n[10 µM]	n	n
CCn1nc(C(=O)NNC(=O)COc2ccccc2C)c2ccccc2c1=O	x	n	-113	x	n	n
O=C(CN1CCCCCC1)NCC1CCCO1 (stereo not drawn)	x	n[9.22 µM]	x	2.24µM	n	n
Cc1nn(C)c(C)c1/C=C/C(=O)O	x	n	x	11µM	n	n
Cc1cc(C)cc(OCC(=O)NCCc2nc3ccccc3[nH]2)c1	n	n[9.22 µM]	x	n[10 µM]	n	n
CCOC(=O)C1CCN(C(=O)COc2ccc(Cl)cc2Cl)CC1	n	n	n	n	n	n
Cc1ccc(-n2[nH]c(C)c(C=Nc3ccc4[nH]c(=O)[nH]c4c3)c2=O)cc1	x	u	n	n[10 µM]	n	n
CN(C)CCCN(C(=O)c1ccc(S(=O)(=O)N(C)C)cc1)c1nc2cc3c(cc2s1)OCO3	x	n	x	n	n	n
CSc1nc(-c2ccc(C)cc2)nc(C(Cl)Cl)n1	n	u	-106	n	n	n
Cc1cc(C(=O)N/N=C2\CC(=O)CC(C)(C)C2)c(C)n1-c1ccccc1	x	n	-94.6	x	n	n
Cc1ccc2nc(-c3ccccn3)c(Nc3ccccc3C)n2c1	x	u	x	n	13µM	n
COc1ccc(OCC(=O)Nc2cc(-c3nn4c(C)nnc4s3)ccc2C)cc1	n	n	n	n	n	n
Cc1cccc(C)c1OCC(=O)N1CC2(C)CC1CC(C)(C)C2 (stereo not drawn)	n	n	n	n	u	n
O=C(CN(CC1CCCO1)C(=O)CCC(=O)Nc1ccccn1)NCc1ccccc1 (stereo not drawn)	n	n	-100	n[10 µM]	n	n
